# Active and inactive are the calls of the source.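 How the source made its calls, unless noted: active means inhibition above the screen-wide mean plus 3 SD, about 51%; inactive means the rest.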
# How the values were obtained:
# [1] = reduced mouse 2C T cell binding to pMHC/ICAM-1 vesicles – MLPCN validation set, flow cytometry, LFA-1/ICAM-1 modulator project, pilot screen (AID 2523;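 active means response below a set limit, under 55% cells CD8-positive and vesicle-bound, and CD8 cells' 90th-percentile brightness under 279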;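 on vesicle binding response: mean PE anti-B7-1 fluorescence of CD8+ cells relative to row control; 100% = QL9-loaded vesicles with DMSO vehicle in the same plate row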); conditions: 2C mouse CD8+ T cells, at 7 µM, stronger effect = lower value; double positive events: measured here: CD8+/vesicle+ event percentage
# [2] = biological target: Integrin beta-1 (Homo sapiens) + Integrin alpha-4 (Homo sapiens) (UniProt P13612+P05556); test: alpha4beta1 integrin LIBS antibody binding reduction – U937 cells, HUTS-21 mAb, flow cytometry, validation set, VLA-4 allosteric modulator project, pilot screen (AID 2674;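 active means inhibition above 50%, about 3 SD of the validation set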;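 further: antibody binding induced by the VLA-4 ligand LDV present at three times its Kd; 0% = LDV ligand with antibody and no compound and 100% = antibody without LDV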); conditions: HUTS-21 LIBS mAb binding, at 6.7 µM, stronger effect = higher value, binding induced by LDV ligand
# Integrin beta-1 (Homo sapiens) + Integrin alpha-4 (Homo sapiens), sequence (P05556 whole entry, looked up): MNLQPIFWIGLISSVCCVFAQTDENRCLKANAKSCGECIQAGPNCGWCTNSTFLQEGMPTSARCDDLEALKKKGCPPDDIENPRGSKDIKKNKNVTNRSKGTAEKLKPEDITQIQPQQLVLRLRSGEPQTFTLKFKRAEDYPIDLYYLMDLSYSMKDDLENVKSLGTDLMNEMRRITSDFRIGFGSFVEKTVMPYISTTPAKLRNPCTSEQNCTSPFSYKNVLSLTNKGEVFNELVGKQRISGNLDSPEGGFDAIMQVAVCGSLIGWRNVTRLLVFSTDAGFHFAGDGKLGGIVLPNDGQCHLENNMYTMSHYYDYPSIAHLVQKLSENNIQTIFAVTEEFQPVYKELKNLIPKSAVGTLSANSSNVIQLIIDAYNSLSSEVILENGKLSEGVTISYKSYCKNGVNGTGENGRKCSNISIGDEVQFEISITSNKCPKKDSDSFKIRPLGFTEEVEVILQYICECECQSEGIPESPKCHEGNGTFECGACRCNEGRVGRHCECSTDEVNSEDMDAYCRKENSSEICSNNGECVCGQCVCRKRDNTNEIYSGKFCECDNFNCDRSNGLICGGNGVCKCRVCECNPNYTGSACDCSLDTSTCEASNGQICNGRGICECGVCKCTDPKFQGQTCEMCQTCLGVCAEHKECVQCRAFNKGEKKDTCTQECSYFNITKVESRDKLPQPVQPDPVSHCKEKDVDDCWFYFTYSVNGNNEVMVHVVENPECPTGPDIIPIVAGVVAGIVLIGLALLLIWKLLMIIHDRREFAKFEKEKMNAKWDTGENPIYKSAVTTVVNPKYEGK
# Integrin beta-1 (Homo sapiens) + Integrin alpha-4 (Homo sapiens), sequence (P13612 whole entry, looked up): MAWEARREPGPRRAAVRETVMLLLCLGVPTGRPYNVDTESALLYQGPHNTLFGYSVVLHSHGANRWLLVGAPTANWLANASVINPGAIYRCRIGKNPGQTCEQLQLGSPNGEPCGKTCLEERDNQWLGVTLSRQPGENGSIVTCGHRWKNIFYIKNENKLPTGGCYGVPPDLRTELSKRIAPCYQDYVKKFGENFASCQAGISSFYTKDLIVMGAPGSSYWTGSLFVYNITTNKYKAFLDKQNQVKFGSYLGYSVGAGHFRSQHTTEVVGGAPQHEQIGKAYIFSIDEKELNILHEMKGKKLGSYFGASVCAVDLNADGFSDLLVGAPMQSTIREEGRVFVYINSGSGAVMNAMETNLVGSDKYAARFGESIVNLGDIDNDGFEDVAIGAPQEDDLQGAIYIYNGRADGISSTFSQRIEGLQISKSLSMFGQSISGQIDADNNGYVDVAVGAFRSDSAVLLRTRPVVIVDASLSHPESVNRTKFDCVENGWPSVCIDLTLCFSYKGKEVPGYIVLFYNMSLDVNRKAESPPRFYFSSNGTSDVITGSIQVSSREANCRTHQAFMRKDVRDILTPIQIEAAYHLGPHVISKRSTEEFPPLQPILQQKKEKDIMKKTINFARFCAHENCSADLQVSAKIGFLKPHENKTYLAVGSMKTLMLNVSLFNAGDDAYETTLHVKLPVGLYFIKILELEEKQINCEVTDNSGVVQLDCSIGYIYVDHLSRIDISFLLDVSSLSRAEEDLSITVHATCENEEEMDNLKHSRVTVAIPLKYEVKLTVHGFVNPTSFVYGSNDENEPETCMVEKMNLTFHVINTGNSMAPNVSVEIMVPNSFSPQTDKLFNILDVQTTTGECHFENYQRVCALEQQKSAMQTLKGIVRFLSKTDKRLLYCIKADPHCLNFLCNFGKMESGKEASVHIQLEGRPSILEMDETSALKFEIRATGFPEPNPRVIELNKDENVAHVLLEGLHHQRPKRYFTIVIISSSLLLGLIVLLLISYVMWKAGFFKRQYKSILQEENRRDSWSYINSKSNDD
# [3] = calorie-restriction mimetic ROS inhibitors, yeast – validation compound set, pilot screen (AID 2706;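 active means superoxide response below 65% of plate, a cut near 3 SD across the whole screen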;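 further: yeast exposed to compound for one week at 30 degrees C before staining; 100% = mean of all compound wells on the same plate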); conditions: S. cerevisiae aging, superoxide DHE fluorescence; at 10 µM, stronger effect = lower value
# [4] = biological target: Beta-adrenergic receptor kinase 1 (Homo sapiens) (UniProt P25098); test: GRK2 binders displacing RNA aptamer, biochemical, validation, human GRK2, bead flow cytometry (AID 488806;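 active means aptamer binding inhibition above 30%, about 3 SD of noise from non-fluorescent compounds; inactive means inhibition at or below 30%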); conditions: bead-bound GRK2, FAM-aptamer displacement, at 10 µM, stronger effect = higher value
# Beta-adrenergic receptor kinase 1 (Homo sapiens), sequence (P25098 whole entry, looked up): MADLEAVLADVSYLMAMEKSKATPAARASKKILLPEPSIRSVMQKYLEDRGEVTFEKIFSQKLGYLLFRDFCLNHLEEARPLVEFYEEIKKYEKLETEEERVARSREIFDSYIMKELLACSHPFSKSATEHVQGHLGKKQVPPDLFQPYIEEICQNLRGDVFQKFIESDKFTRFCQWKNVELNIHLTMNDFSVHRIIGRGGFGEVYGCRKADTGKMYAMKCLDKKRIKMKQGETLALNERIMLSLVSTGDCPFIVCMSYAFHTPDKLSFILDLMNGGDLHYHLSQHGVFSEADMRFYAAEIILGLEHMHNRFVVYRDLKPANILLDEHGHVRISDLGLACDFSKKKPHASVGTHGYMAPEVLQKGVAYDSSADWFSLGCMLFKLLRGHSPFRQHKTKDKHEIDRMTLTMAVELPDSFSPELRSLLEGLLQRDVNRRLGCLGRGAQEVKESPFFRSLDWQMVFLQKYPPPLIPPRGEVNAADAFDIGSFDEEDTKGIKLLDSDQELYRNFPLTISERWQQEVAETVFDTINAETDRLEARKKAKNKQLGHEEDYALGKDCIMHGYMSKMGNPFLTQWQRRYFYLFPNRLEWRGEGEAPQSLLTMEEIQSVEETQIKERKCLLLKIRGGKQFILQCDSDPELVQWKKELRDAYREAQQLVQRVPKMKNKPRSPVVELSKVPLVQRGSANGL
# [5] = biological target: Beta-2 adrenergic receptor (Homo sapiens) (UniProt P07550); test: agonist-induced loss of surface beta2AR – cell-based, FAP fluorogen, flow cytometry, validation set, pilot screen (AID 504459;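 active means percent response above 42, roughly 3 SD of non-fluorescent test compounds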;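 further: agonist-driven loss of surface beta2AR via internalization measured by FAP dye flow cytometry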); conditions: Am2.2-beta2AR cells, at 10 µM, stronger effect = higher value
# Beta-2 adrenergic receptor (Homo sapiens), sequence (P07550 whole entry, looked up): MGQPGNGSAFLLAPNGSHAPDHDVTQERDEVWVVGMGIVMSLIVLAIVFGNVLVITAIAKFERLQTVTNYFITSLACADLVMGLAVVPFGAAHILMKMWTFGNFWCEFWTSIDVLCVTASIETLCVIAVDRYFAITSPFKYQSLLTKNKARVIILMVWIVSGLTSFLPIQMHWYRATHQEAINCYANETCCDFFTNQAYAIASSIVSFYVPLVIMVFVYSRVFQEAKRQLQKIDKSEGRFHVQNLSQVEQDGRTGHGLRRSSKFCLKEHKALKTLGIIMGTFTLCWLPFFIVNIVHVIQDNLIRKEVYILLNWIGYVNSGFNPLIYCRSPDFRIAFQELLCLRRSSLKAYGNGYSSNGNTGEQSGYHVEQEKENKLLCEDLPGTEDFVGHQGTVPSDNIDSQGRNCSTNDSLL
# [6] = biological target: AP-2 complex subunit beta (Homo sapiens) (UniProt P63010); test: beta-arrestin/AP2 interaction blockers – biochemical, validation set, GST-AP2 beads, flow cytometry, pilot screen (AID 504541;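 active means inhibition above 54%, about 3 SD of non-fluorescent compounds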;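 further: AP2 carries R879A mutation and is captured from E. coli lysate; bead-bound FITC arrestin peptide fluorescence measuring arrestin peptide binding to AP2; 0% = DMSO wells and 100% = excess unlabeled arrestin peptide control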); conditions: FITC arrestin peptide, at 10 µM, stronger effect = higher value, AP2 beta2 appendage fragment, R879A mutant
# AP-2 complex subunit beta (Homo sapiens), sequence (P63010 whole entry, looked up, the tested form may be a part, one chain of several): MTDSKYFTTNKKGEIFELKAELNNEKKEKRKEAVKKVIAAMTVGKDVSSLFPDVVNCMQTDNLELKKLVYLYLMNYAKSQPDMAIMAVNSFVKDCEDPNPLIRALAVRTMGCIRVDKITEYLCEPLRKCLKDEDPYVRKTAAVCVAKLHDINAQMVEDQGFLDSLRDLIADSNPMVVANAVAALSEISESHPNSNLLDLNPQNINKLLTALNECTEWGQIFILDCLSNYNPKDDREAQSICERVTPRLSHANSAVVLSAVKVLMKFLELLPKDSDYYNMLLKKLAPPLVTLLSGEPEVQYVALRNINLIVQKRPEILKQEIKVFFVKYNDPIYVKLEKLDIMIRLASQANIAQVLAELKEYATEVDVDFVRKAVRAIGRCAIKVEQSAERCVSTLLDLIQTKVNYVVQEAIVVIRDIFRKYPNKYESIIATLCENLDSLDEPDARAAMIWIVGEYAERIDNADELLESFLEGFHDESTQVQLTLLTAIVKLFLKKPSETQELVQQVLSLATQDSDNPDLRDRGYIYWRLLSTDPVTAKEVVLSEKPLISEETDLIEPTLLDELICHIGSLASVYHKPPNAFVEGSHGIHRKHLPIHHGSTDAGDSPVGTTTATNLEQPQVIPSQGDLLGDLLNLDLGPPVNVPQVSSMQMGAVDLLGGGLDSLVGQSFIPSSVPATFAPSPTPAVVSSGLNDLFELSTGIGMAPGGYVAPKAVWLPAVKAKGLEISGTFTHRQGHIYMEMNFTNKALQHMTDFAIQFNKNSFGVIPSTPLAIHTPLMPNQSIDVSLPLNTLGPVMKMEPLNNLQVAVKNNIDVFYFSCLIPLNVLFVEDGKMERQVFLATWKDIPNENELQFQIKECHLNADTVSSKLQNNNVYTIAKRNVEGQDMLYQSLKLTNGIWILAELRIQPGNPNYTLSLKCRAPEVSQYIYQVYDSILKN
# [7] = cytosolic pH regulators acting via V-ATPase – S. cerevisiae, pHLuorin, HTS validation (AID 504600; in the data active means response above about 15%;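 further: plate controls were DMSO for no effect and reference compound for full effect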); conditions: V-ATPase proton transport, at 10 µM, stronger effect = higher value
# [8] = system: anti-desmoglein-3 scFv antibody binding to human DSG3; test: blockers of pathogenic pemphigus antibody–desmoglein-3 binding – biochemical, validation compound set, bead-based, flow cytometry, pilot screen (AID 588368;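 active means binding below the plate cutoff, the plate median minus 3 SD, with a reading above zero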;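 further: signal is the median channel fluorescence of bead-bound GFP antibody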); conditions: Protein G beads, DSG3-Fc, scFv-GFP binding, at 10 µM, stronger effect = lower value
# [9] = Nile Red efflux blockade in pump-expressing yeast – validation compound set, multiplex, phenotypic, pilot screen (AID 588506;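 active means efflux inhibition above 0.42, the validation set average plus 4 SD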;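 further: Nile Red retained in cells so higher fluorescence means more efflux inhibition; 0 = negative control wells and 1 = enniatin B 25 µM full block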); conditions: S. cerevisiae pump-expressing triplex, Nile Red efflux flow cytometry; at 10 µM; stronger effect = higher value; the pumps come from Candida albicans
# [10] = biological target: ATP-binding cassette sub-family B member 6 (Homo sapiens) (UniProt Q9NP58); test: blockers of ABCB6-driven porphyrin uptake – K562-ABCB6 cells, flow cytometry, validation set, pilot screen (AID 588550); conditions: K562-ABCB6 porphyrin accumulation, 1 h, at 10 µM, stronger effect = higher value;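 further: 0% = DMSO wells and 100% = benzethonium chloride 70 µM positive control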
# ATP-binding cassette sub-family B member 6 (Homo sapiens), sequence (Q9NP58 whole entry, looked up): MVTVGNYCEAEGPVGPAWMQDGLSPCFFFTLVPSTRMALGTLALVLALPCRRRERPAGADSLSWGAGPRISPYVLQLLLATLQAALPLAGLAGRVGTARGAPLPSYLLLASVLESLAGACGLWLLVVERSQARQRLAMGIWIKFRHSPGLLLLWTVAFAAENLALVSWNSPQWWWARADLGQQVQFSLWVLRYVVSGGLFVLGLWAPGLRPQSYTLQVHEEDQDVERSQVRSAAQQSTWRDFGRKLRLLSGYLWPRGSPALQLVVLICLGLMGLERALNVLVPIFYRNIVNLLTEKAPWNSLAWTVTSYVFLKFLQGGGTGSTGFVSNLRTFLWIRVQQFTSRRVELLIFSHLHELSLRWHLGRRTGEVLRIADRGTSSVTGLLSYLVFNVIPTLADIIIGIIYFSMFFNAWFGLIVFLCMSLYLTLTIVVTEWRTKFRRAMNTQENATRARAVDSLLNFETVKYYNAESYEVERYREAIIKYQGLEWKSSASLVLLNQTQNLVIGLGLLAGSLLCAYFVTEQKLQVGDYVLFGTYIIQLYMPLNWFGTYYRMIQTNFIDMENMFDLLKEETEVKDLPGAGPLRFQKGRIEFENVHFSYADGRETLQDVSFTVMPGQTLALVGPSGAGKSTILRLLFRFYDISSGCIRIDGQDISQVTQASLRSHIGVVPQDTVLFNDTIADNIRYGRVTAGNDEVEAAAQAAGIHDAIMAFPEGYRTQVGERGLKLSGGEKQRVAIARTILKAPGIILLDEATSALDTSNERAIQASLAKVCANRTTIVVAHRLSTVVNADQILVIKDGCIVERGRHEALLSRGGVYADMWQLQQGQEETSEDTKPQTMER
# [11] = AML differentiation inducers, ER-HoxA9 marrow cells – cell-based, GFP/MAC1 double positive, flow cytometry, validation set, primary screen (AID 588685;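 active means differentiation response of at least 50%, scaled between solvent and reference control, from cells with both markers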;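 further: compound exposure lasts four days before antibody staining and flow analysis; 0% = DMSO wells and 100% = 5 µM fulvestrant positive control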); conditions: stronger effect = higher value, normalized: vehicle 0, fulvestrant 100
Compound,double positive events [1] [%],vesicle binding response [1],inhibition [2],superoxide response (% of plate) [3],aptamer binding inhibition [4],response [5],inhibition [6],response [7],binding (% of control) [8],efflux inhibition (fraction of control) [9],inhibition [10],differentiation response [11]
CCOC(=O)c1cnc2ccc(C(=O)OC)cc2c1Nc1ccc2c(c1)OCCO2,63.9,266% (inactive),0.59% (inactive),99.1% (inactive),6% (inactive),-25.7% (inactive),-8.06% (inactive),-27.9% (inactive),97.4% (inactive),0.08 (inactive),-2% (inactive),-0.06% (inactive)
COc1ccc(/C=C2\CCn3c2nc2cc(C(=O)O)ccc2c3=O)cc1OC,60.5,178% (inactive),5.61% (inactive),108% (inactive),1% (inactive),7.98% (inactive),-3.78% (inactive),0.13% (inactive),102% (inactive),0 (inactive),2% (inactive),-8.96% (inactive)
COc1ccc(-c2cc(=O)oc3c(C)c(O)c(CN(C)C)cc23)cc1,66,183% (inactive),9.63% (inactive),96.8% (inactive),1% (inactive),-14.6% (inactive),2.69% (inactive),5.58% (inactive),98.3% (inactive),0.42 (inactive),0% (inactive),2.74% (inactive)
Cc1oc2c(C)c3oc(=O)c4c(c3cc2c1C)CCCC4,54.6,32.8% (active),-22.2% (inactive),114% (inactive),3% (inactive),-4.45% (inactive),-2.86% (inactive),0.57% (inactive),89.1% (inactive),-0.2 (inactive),2% (inactive),2.2% (inactive)
O=C(Nc1c(C(=O)O)[nH]c2ccccc12)NC1CCCCC1,60.3,190% (inactive),-17.3% (inactive),102% (inactive),4% (inactive),-18.9% (inactive),3.04% (inactive),5.33% (inactive),101% (inactive),-0.13 (inactive),-3% (inactive),-4% (inactive)
CCc1cc2c3c(c(=O)oc2cc1O)CCCC3,67.8,257% (inactive),-18.2% (inactive),93.2% (inactive),1% (inactive),1.88% (inactive),-7.42% (inactive),2.52% (inactive),99.5% (inactive),-0.21 (inactive),11% (inactive),4% (inactive)
COCc1cc(=O)[nH]c(Nc2nc3ccccc3o2)n1,62.6,117% (inactive),-7.93% (inactive),86.3% (inactive),3% (inactive),-16.5% (inactive),-0.3% (inactive),6.3% (inactive),108% (inactive),0 (inactive),4% (inactive),6.83% (inactive)
OC(COCc1ccccc1)CN1CCN(Cc2ccc3c(c2)OCO3)CC1 (configuration not stated),59.4,189% (inactive),7.76% (inactive),110% (inactive),2% (inactive),4.46% (inactive),-4.35% (inactive),4.61% (inactive),97.8% (inactive),-0.21 (inactive),4% (inactive),8.8% (inactive)
CCOC(=O)c1cc2cc3ccccc3cc2[nH]1,70.4,334% (inactive),-1.79% (inactive),81.1% (inactive),1% (inactive),15.9% (inactive),-6.18% (inactive),-1.49% (inactive),99.1% (inactive),-0.1 (inactive),6% (inactive),7.2% (inactive)
CC(=O)N1CC23C=CC(CC2CC12CCCCCC2)O3 (configuration not stated),61.4,200% (inactive),3.99% (inactive),102% (inactive),8% (inactive),-21.9% (inactive),-0.87% (inactive),-29.7% (inactive),104% (inactive),-0.09 (inactive),0% (inactive),0% (inactive)
CC(=O)c1c(C)[nH]c(C(=O)OCc2ccccc2)c1C,60.2,120% (inactive),1.59% (inactive),103% (inactive),3% (inactive),-5.41% (inactive),9.32% (inactive),0.36% (inactive),103% (inactive),-0.25 (inactive),1% (inactive),-13.3% (inactive)
COc1ccccc1C(=O)N=C1NC(=O)CC2C(=O)NCCN12 (configuration not stated),63.2,245% (inactive),6.4% (inactive),100% (inactive),0% (inactive),-0.52% (inactive),0.24% (inactive),-0.05% (inactive),103% (inactive),0.08 (inactive),9% (inactive),-8.8% (inactive)
CCOC(=O)COc1ccc2c(=O)c(-c3ccccc3)coc2c1,61.7,236% (inactive),21% (inactive),92.8% (inactive),0% (inactive),-10.5% (inactive),1.34% (inactive),0.65% (inactive),100% (inactive),-0.09 (inactive),-4% (inactive),-7.94% (inactive)
CC(C)c1ccc2[nH]c3c(c2c1)CCCC3=O,59.4,113% (inactive),4.27% (inactive),97.7% (inactive),2% (inactive),11.3% (inactive),0.1% (inactive),1.31% (inactive),102% (inactive),0.04 (inactive),27% (inactive),-1.65% (inactive)
COc1ccc(C(=O)/C=C2/c3ccccc3CC(C)(C)N2C)cc1,59.8,124% (inactive),2.93% (inactive),99% (inactive),3% (inactive),23.7% (inactive),-8.96% (inactive),-3.68% (inactive),98.3% (inactive),-0.25 (inactive),7% (inactive),-7.5% (inactive)
COc1cccc(OC2OC3COC(C)(C)OC3C(O)C2NC(C)=O)c1 (configuration not stated),63.6,203% (inactive),5.61% (inactive),97.8% (inactive),2% (inactive),2.82% (inactive),2.96% (inactive),6.08% (inactive),103% (inactive),0.1 (inactive),30% (inactive),-11.9% (inactive)
CCn1c2ccccc2c2cc(CC(N)=O)ccc21,60.8,153% (inactive),20.2% (inactive),92.7% (inactive),-1% (inactive),-19.5% (inactive),1.51% (inactive),-10.1% (inactive),103% (inactive),0.04 (inactive),5% (inactive),-0.06% (inactive)
O=C(c1cc2cc(Br)ccc2o1)N1CCCCC1,63.8,320% (inactive),10.5% (inactive),86.2% (inactive),-4% (inactive),-13.7% (inactive),-1.81% (inactive),-0.39% (inactive),73.3% (active),0.05 (inactive),6% (inactive),4% (inactive)
COc1cc2c(cc1O)CCN(C(=O)c1ccco1)C2C (configuration not stated),59.4,242% (inactive),5.03% (inactive),98.4% (inactive),-1% (inactive),0.24% (inactive),14.6% (inactive),0.13% (inactive),97.4% (inactive),0.22 (inactive),4% (inactive),8.8% (inactive)
COc1ccc(CCN2CCC(Nc3nc4ccccc4n3Cc3ccc(F)cc3)CC2)cc1,44.8,112% (inactive),16.3% (inactive),93.2% (inactive),-15% (inactive),34.8% (inactive),1.18% (inactive),4.6% (inactive),138% (inactive),0.415 (inactive),-38% (inactive),10.1% (inactive)
CC(C)(C)C(=O)NC(=S)Nc1sc2c(c1C(N)=O)CCC2,60.2,119% (inactive),-4.52% (inactive),109% (inactive),2% (inactive),7.03% (inactive),2.56% (inactive),-1.19% (inactive),96.6% (inactive),-0.24 (inactive),4% (inactive),-29.6% (inactive)
CCc1cccc(OC2OC(CO)C(O)C(O)C2NC(C)=O)c1 (configuration not stated),69.6,308% (inactive),-5.38% (inactive),98.7% (inactive),1% (inactive),-16.8% (inactive),-1.83% (inactive),4.31% (inactive),103% (inactive),-0.13 (inactive),7% (inactive),0.92% (inactive)
COc1cc([C@@H]2c3cc4c(cc3[C@H](O)[C@H]3COC(=O)[C@H]23)OCO4)cc(OC)c1OC,63.2,180% (inactive),38.9% (inactive),99.1% (inactive),7% (inactive),22.7% (inactive),-1.6% (inactive),21% (active),102% (inactive),-0.13 (inactive),7% (inactive),-0.06% (inactive)
COc1ccc(/C=N\NC(=O)CCc2c(C)n[nH]c2C)c(OC)c1OC,60.3,151% (inactive),-3.16% (inactive),111% (inactive),2% (inactive),3.8% (inactive),7.15% (inactive),-0.97% (inactive),102% (inactive),-0.21 (inactive),4% (inactive),4% (inactive)
CCCC(=O)O[C@]1(C(=O)CO)CC[C@H]2[C@@H]3CCC4=CC(=O)CC[C@]4(C)[C@H]3[C@@H](O)C[C@@]21C,56.4,901% (inactive),-8.75% (inactive),105% (inactive),-3% (inactive),-0.28% (inactive),14.7% (inactive),-3.44% (inactive),99.7% (inactive),-0.2 (inactive),1% (inactive),-3.67% (inactive)
O=C(Nc1ccccc1)OCC1CCCN2CCCCC12 (configuration not stated),80,511% (inactive),-0.27% (inactive),93.9% (inactive),-2% (inactive),-23.8% (inactive),-10.6% (inactive),1.1% (inactive),112% (inactive),-0.04 (inactive),16% (inactive),63% (active)
